From PubChem BioAssay (NCI) come the findings set out here.

Some test systems named below: HCT-15 colon; HT29 colon; SNB-75 CNS; SNB-19 CNS; PC-3 prostate; SK-MEL-5 melanoma; UACC-62 melanoma; LOX IMVI melanoma; SK-MEL-28 melanoma; SK-MEL-2 melanoma; EKVX NSCLC; SN12C renal; UO-31 renal; TK-10 renal; ACHN renal; CAKI-1 renal; A498 renal; CCRF-CEM leukemia; MOLT-4 leukemia.
Holding throughout (experiment): NCI-60 one-dose screen, 48 h (100 = growth as untreated, 0 = no growth, -100 = all killed)
Holding throughout (details): 10 µM

This is part of a sample that, as a whole, favours compounds with a hit. Of some 83,000 tested, about 20% had one in any assay.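 The endpoint reported here, percent growth, reads 100 for growth as untreated, 0 for no net growth and -100 for all cells dead.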 Unmarked numbers belong to inactive results. Activity calls are given as the source filed them. How the source made its calls: active means growth percent below 10; inactive means the rest.

For `O=c1oc2ccc(-c3ccc(F)cc3F)cc2c(=O)n1-c1ccc(F)c(Cl)c1`, the growth in the assay with HCT-15 colon was -23.6% (active); with HT29 colon, 23.1%; with SNB-75 CNS it was -23.7% (active); in the assay with SNB-19 CNS it was 12.5%; with PC-3 prostate, 5.69% (active); in the assay with SK-MEL-5 melanoma, -91.6% (active). For the same compound, the growth in the assay on UACC-62 melanoma was -60.2% (active); in the assay on LOX IMVI melanoma, -69.9% (active); in the assay on SK-MEL-28 melanoma, -21% (active); in the assay with SK-MEL-2 melanoma it was -67.4% (active); in the assay on EKVX NSCLC, -9.05% (active); in the assay on SN12C renal, -17% (active). For the same compound, the growth was -5.43% (active) in the assay with UO-31 renal; 11.9% in the assay on TK-10 renal; -12.7% (active) in the assay on ACHN renal; -20.4% (active) in the assay with CAKI-1 renal; -20.8% (active) in the assay with A498 renal; -5.97% (active) in the assay on CCRF-CEM leukemia. Further, the growth with MOLT-4 leukemia was -30.7% (active).

In the case of `CC(=O)NCC1=C(C)C=C2C(=O)[C@](C)(O)C3(CC3)C(C)=C21`, the growth is -20% (active) in the assay on HCT-15 colon; -20.4% (active) in the assay on HT29 colon; -74.5% (active) in the assay with SNB-75 CNS; -49.8% (active) in the assay on SNB-19 CNS; 2.77% (active) with PC-3 prostate; -84.7% (active) in the assay on SK-MEL-5 melanoma. Further, the growth with UACC-62 melanoma is -91% (active); with LOX IMVI melanoma, -49.3% (active); in the assay on SK-MEL-28 melanoma it was -93.3% (active); with SK-MEL-2 melanoma, -74.7% (active); with EKVX NSCLC it was -26.1% (active); with SN12C renal it was -74.7% (active). Besides, the growth was -32.2% (active) in the assay on UO-31 renal; -6.87% (active) in the assay on TK-10 renal; -37.4% (active) with ACHN renal; -31.6% (active) in the assay on CAKI-1 renal; -70.4% (active) in the assay on A498 renal; 51.9% in the assay on CCRF-CEM leukemia.

Take `O=c1oc2ccc(-c3ccc(F)cc3F)cc2c(=O)n1-c1ccc(Cl)c(C(F)(F)F)c1`: the growth was -12% (active) in the assay with HCT-15 colon; 9.55% (active) in the assay on HT29 colon; -4.03% (active) in the assay with SNB-75 CNS; 14.7% in the assay with SNB-19 CNS; 0.205% (active) in the assay with PC-3 prostate; -91.4% (active) with SK-MEL-5 melanoma. Further, the growth was -54.1% (active) in the assay on UACC-62 melanoma; -38.6% (active) in the assay on LOX IMVI melanoma; -20.1% (active) in the assay on SK-MEL-28 melanoma; -62% (active) in the assay with SK-MEL-2 melanoma; -4.43% (active) in the assay on EKVX NSCLC; -15% (active) with SN12C renal. Also, the growth in the assay on UO-31 renal is -3.08% (active); with TK-10 renal, 15.3%; in the assay on ACHN renal, -10.9% (active); in the assay on CAKI-1 renal, -15.8% (active); with A498 renal it was -17.6% (active); in the assay with CCRF-CEM leukemia it was -5.71% (active). Further, the growth in the assay on MOLT-4 leukemia is -8.23% (active).

Regarding `Cc1ccc2nc(-c3ccc(-c4nnc(SCC(=O)Nc5ccc(Cl)cc5)o4)cc3)[nH]c2c1`, the growth was 21.9% with HCT-15 colon; 31.2% in the assay with HT29 colon; 101% with SNB-75 CNS; 26.7% in the assay on SNB-19 CNS; 14% in the assay with PC-3 prostate; 83.9% in the assay with SK-MEL-5 melanoma. The growth in the assay on UACC-62 melanoma is 56.3%; in the assay on LOX IMVI melanoma, -45.6% (active); in the assay on SK-MEL-28 melanoma, 39.7%; with SK-MEL-2 melanoma it was 95%; in the assay on EKVX NSCLC, 58.7%; in the assay on SN12C renal, -3% (active). Moreover, the growth was 56.6% in the assay with UO-31 renal; 38.1% in the assay with TK-10 renal; 7.34% (active) with ACHN renal; 21.7% in the assay on CAKI-1 renal; 73.9% in the assay with A498 renal; 58.8% with CCRF-CEM leukemia. Besides, the growth with MOLT-4 leukemia is 35.6%.

`Nc1nc(-c2ccccc2)cc(-c2cc3ccccc3nc2Cl)n1`: the growth with HCT-15 colon is 55.9%; with HT29 colon, 102%; in the assay on SNB-75 CNS, 71.4%; with SNB-19 CNS it was 73.4%; in the assay on PC-3 prostate it was 76.9%; with SK-MEL-5 melanoma it was 92.9%. Besides, the growth in the assay with UACC-62 melanoma was 83.3%; with LOX IMVI melanoma, 45%; in the assay on SK-MEL-28 melanoma it was 103%; in the assay on SK-MEL-2 melanoma, 97.1%; in the assay with EKVX NSCLC, 80.1%; in the assay with SN12C renal, 83%. Moreover, the growth was 111% with TK-10 renal; 89.1% in the assay with ACHN renal; 80.1% in the assay with CAKI-1 renal; 108% in the assay on A498 renal; 1.2% (active) with CCRF-CEM leukemia; 59.2% in the assay with MOLT-4 leukemia.

On to `O=c1[nH]c2ccccc2cc1CSc1ccc(Nc2nccc(-c3ccc4c(c3)OCO4)n2)cc1`, for which the growth is 84.1% in the assay with HCT-15 colon; 74.3% in the assay on HT29 colon; 105% in the assay with SNB-75 CNS; 88.7% with SNB-19 CNS; 88.9% in the assay on PC-3 prostate; 94.5% in the assay on SK-MEL-5 melanoma. Further, the growth in the assay with UACC-62 melanoma is 96.2%; with LOX IMVI melanoma, 58.7%; in the assay on SK-MEL-28 melanoma it was 105%; in the assay on SK-MEL-2 melanoma it was 108%; in the assay on EKVX NSCLC, 94.2%; with SN12C renal it was 96%. Besides, the growth with UO-31 renal was 95.6%; with TK-10 renal it was 89.4%; with ACHN renal, 94.7%; with CAKI-1 renal it was 98%; with A498 renal, 121%; in the assay on CCRF-CEM leukemia, 98.4%. Also, in the assay on MOLT-4 leukemia, the growth was 102%.

On to `CC1=N/C(=C\c2ccc(N(C)C)cc2)C(=O)N1CCc1ccc(S(N)(=O)=O)cc1`, for which the growth in the assay with HCT-15 colon was 104%; in the assay with HT29 colon, 105%; in the assay with SNB-75 CNS it was 77.8%; with SNB-19 CNS, 95.2%; in the assay on PC-3 prostate, 96.7%; with SK-MEL-5 melanoma, 97.8%. Moreover, the growth is 93.7% with UACC-62 melanoma; 98.1% in the assay on LOX IMVI melanoma; 117% in the assay with SK-MEL-28 melanoma; 97.9% in the assay with SK-MEL-2 melanoma; 95.2% in the assay with EKVX NSCLC; 87.9% in the assay with UO-31 renal. Moreover, the growth was 110% with TK-10 renal; 105% with ACHN renal; 88.3% in the assay with CAKI-1 renal; 102% with A498 renal; 88.4% in the assay on CCRF-CEM leukemia; 93.6% with MOLT-4 leukemia.

Take `CC(C)(C)Nc1nc2cc(Cl)c(Cl)cc2nc1S(C)(=O)=O`: the growth is -35.8% (active) with HCT-15 colon; 47.4% in the assay on HT29 colon; 45.1% in the assay with SNB-75 CNS; 102% in the assay with SNB-19 CNS; 54% in the assay on PC-3 prostate; -17.4% (active) in the assay with SK-MEL-5 melanoma. Besides, the growth was 52.9% with UACC-62 melanoma; -98% (active) with LOX IMVI melanoma; 62.3% with SK-MEL-28 melanoma; 37.2% with SK-MEL-2 melanoma; 58.1% with EKVX NSCLC; 20.1% in the assay with SN12C renal. In addition, the growth in the assay with UO-31 renal is 90%; in the assay with TK-10 renal it was 99.8%; with ACHN renal, 56.3%; with CAKI-1 renal, 53.2%; in the assay with A498 renal, 142%; with CCRF-CEM leukemia it was -17.9% (active). For the same compound, the growth in the assay with MOLT-4 leukemia is -3.12% (active).
